CHX counter: counter-screen for Shiga toxin inhibitors: cycloheximide protein synthesis inhibition. cell reporter, cycloheximide protein synthesis inhibition counterscreen. max response, %. 12% of 300,000 active; in the data active means max response mostly above about 13%, no sharp cut-off; inactive means mostly below about 14%; further: read at 38.3 µM for the half of the compounds with a filed dose; 0% is about no effect
RE007 growth inh: less growth of the S. pombe RE007 Vpr strain; S. pombe RE007 Vpr strain, BacTiter-Glo ATP luminescence, 24 h; Potency, µM (top dose mostly 92.2 µM), for inactives: top-dose activity change, negative = less growth, usual class: inhibitors; 0.21% of 360,000 active; AID 651644; active means well fitted falling curve with a large enough effect; inconclusive means small, poorly fitted or top-dose-only effect; inactive means no such curve, though single readings can be large or run the other way; further: potency means the concentration at half of the fitted maximal effect; on the % scale 0 is the no-effect control and ±100 the full control effect; nearly all actives have a fitted effect of over 50% in size
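Fission yeast strain RE007, carrying one chromosomally integrated HIV-1 vpr copy, was seeded at OD 0.01 in PMG+AL medium with 23 nL pinned compound. After 24 h at 30 °C and 99% humidity, viability was read by BacTiter-Glo luminescence.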
Shiga toxin inh: inhibitors of Shiga toxin in Vero cells. Vero cells, Shiga toxin protein synthesis inhibition reporter. inhibition, % at 38.7 µM. 9.2% of 290,000 active; in the data active means inhibition mostly above about 28%, no sharp cut-off; inactive means mostly below about 43%; further: 0% is about no effect
FBPA Giardia inh: blocks Giardia fructose-bisphosphate aldolase activity | 0.71% of 290,000 active | Potency, µM (titrated, usually from 59.6 µM), without a hit: top-dose activity, negative = inhibition, most hits filed as inhibitors | A8B2U2 | purified Giardia FBPA; further: potency means the concentration at half of the fitted maximal effect; on the % scale 0 is the no-effect control and ±100 the full control effect; nearly all actives have a fitted effect of over 55% in size
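40 nM FBPA preincubated 10 min at RT with compound (up to 57.5 uM final), then substrate plus GAPDH/TPI/NAD/arsenate coupling and diaphorase/resazurin added. Fluorescence read after 20 min at RT, 525/598 nm.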
LmPK inh: LmPK (Leishmania mexicana) enzyme inhibition; Potency, µM (series often up to 57.5 µM), without a hit: at the highest dose activity change, negative = inhibition, actives largely listed as inhibitors; AID 1721; purified LmPK, Kinase-Glo ATP luminescence, 1 h; 0.37% of 290,000 active; Q27686; further: potency means the concentration at half of the fitted maximal effect; on the % scale 0 is the no-effect control and ±100 the full control effect
Target sequence (Q27686 whole entry, looked up): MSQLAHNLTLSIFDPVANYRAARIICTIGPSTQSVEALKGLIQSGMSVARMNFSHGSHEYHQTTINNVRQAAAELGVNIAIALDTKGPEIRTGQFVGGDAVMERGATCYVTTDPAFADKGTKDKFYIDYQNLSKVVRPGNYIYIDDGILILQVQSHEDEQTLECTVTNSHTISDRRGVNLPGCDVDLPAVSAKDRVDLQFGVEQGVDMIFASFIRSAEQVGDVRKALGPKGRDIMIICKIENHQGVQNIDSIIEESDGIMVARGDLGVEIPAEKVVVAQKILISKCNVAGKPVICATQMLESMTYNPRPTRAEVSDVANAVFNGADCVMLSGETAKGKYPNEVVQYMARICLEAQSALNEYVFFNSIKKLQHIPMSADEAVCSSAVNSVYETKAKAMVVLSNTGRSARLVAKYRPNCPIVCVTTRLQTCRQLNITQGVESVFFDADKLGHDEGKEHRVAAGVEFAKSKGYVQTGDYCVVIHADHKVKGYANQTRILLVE
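0.1 nM LmPK, 0.5 mM PEP, 0.1 mM ADP; 50 mM imidazole pH 7.2, 7 mM MgCl2, 50 mM KCl; 1 h RT. Kinase-Glo luminescence readout, normalized to no-enzyme (full inhibition) and uninhibited wells.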
TbPYK inhibitor: T. brucei pyruvate kinase inhibition; Potency, µM (highest dose often 76.8 µM), inactives show at the highest dose activity, negative = inhibition, usual class: inhibitors; AID 624173; Q57TT1; 0.12% of 410,000 active; TbPYK enzyme, Kinase-Glo Plus ATP luminescence, 45 min; further: potency means the concentration at half of the fitted maximal effect; on the % scale 0 is the no-effect control and ±100 the full control effect; nearly all actives have a fitted effect of over 50% in size
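T. brucei PYK with substrate was exposed to pin-transferred compounds across a concentration series, then started with 130 uM ADP (final). After 45 min at room temperature, Kinase-Glo Plus luminescence was read, normalized and curve-fitted.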
* marks the source's active call; other numbers are inactive results; ? = inconclusive; . = no result given; + = active, no number; [ ] = remark or other dose. This is one part of a sample in which hits are shown more often than they occur. Unless noted, the call rests on the fitted dose curve; in most records, active means well fitted curve in the direction sought with a large enough effect; inconclusive means small, poorly fitted or top-dose-only effect, or another doubt; inactive means no such curve, though single readings can be large; an effect the other way counts as inactive or inconclusive.

SMILES | CHX counter | RE007 growth inh | Shiga toxin inh | FBPA Giardia inh | LmPK inh | TbPYK inhibitor
CCOc1ccc(N/C=C/C(=O)c2ccccc2)c([N+](=O)[O-])c1 | 59* | 73% | 46* | 4% | 4µM* | 25µM*
COc1ccc(C(=O)OCC[N+]2(C)CCCCC2)cc1 | 44* | 4% | 107* | 2% | -1% | -4%
COc1ccc(-c2noc(C3CCCN(C(=O)Nc4ccccc4F)C3)n2)cc1 (centres undefined) | 38* | 4% | 24 | -4% | 9% | 4%
O=C(c1cc(C(F)(F)F)cc(C(F)(F)F)c1)N1CCC[C@@]2(CCN(Cc3ccncc3)C2)C1 | . | . | . | 4% | . | 5%
COC(=O)c1ccc(CSc2nc3ccccc3c(=O)n2Cc2ccco2)o1 | 16* | 14% | 18 | 2% | -4% | -9%
COc1cccc(/C=N/N2CCN(c3ccccc3OC)CC2)c1 | 49* | -25% | + | -1% | -7% | 3%
C=CCOc1ccc(C2NC(=S)NC3=C2CCc2ccccc23)cc1 (centres undefined) | 25* | -4% | 20 | -17% | -4% | -4%
CSc1ccc(NC(=O)Nc2cc(C)ccn2)cc1 | 55* | -10% | 171* | 6% | 0% | 0%
NS(=O)(=O)c1ccc(CCNC(=O)CSc2cccs2)cc1 | 2 | 5% | -11 | -11% | -3% | -10%
CCCCC/C=C\C/C=C\C/C=C\C=C\C1CCCC(=O)O1 (centres undefined) | . | . | . | 1% | . | .
COc1ccc(-c2cccc(C(=O)Nc3cccc(C(=O)O)c3)c2)cc1 | 103* | -4% | 106* | 24% | -7% | -4%
Cc1ccccc1Nc1nc(-c2ccccc2)c(C(=O)Nc2cccnc2)s1 | 16* | -1% | -16 | -19% | 8% | 3%
S=C(NCc1ccccn1)Nc1ccc(Cl)c(Cl)c1 | 28 | -13% | 16 | -9% | 4% | 6%
NCCCC[C@H](N)C(=O)N[C@@H](CCCN=C(N)N)C(=O)N1CCC[C@H]1C(=O)N1CCC[C@H]1C(=O)NCC(=O)N[C@@H](Cc1ccccc1)C(=O)N[C@@H](CO)C(=O)N1CCC[C@H]1C(=O)N[C@@H](Cc1ccccc1)C(=O)O | -7 | . | 2 | -3% | . | .
O=Cc1ccc(OCc2ccccn2)cc1 | 21* | -10% | 40* | 6% | ? | -7%
CC(C)(C)CC(=O)NCCc1csc(-c2ccccc2)n1 | 22* | -2% | 34* | -2% | 0% | 7%
O=C(NCc1ccc(Cl)cc1)C1(c2cccs2)CCOCC1 | . | . | . | . | . | -5%
Fc1ccc(N=C2NN=C(c3cc(F)ccc3F)CS2)cc1 | 54* | -27% | 69* | -3% | -5% | -10%
FC(F)Sc1ccc(NC(=S)NC2CCC(NC(=S)Nc3ccc(SC(F)F)cc3)CC2)cc1 (centres undefined) | 10 | 5% | -3 | -1% | 2% | -1%
O=C(Cc1ccc(F)cc1)NCc1nc2cccnc2n1Cc1ccc(F)cc1 | . | . | . | . | . | -5%
CCOc1ccc(CCNC(=O)C2CCCN(S(=O)(=O)N(C)c3ccc(F)cc3)C2)cc1 (centres undefined) | . | . | . | . | . | 1%
O=C(c1cccc(C(F)(F)F)c1)C1CCCN(C(=O)Cn2cncn2)C1 (centres undefined) | 13* | -4% | 4 | . | 6% | 0%
OC(c1ccccc1)c1ccncc1 (centres undefined) | . | -3% | . | . | . | 1%
CC(C)c1nnc(NC(=O)c2cccc(NC(=O)C(F)(F)F)c2)s1 | 47* | -10% | 84* | -8% | 2% | -11%
COc1ccccc1C(=O)OCc1ccc2sc(C)nc2c1 | 28* | -18% | 78* | 2% | -4% | -4%
SMILES | CHX counter | RE007 growth inh | Shiga toxin inh | FBPA Giardia inh | LmPK inh | TbPYK inhibitor
O/N=C/c1ccnc(SCc2ccc(Cl)cc2)n1 | 51* | 2% | 75* | 21% | -1% | 3%
Cc1ccc(C)c(NC(=O)c2ccc3c(c2)CCCN3S(C)(=O)=O)c1 | . | . | . | . | . | 5%
O=C(CSc1ccc(F)cc1)NCCSc1ccccc1 | 16 | 50% | 54 | 1% | -3% | -10%
COc1ccc(OC)c(NC(=O)Cn2nc3c(cc2=O)CCCC3)c1 | . | . | . | . | . | 6%
CCOc1ccc(-c2nc(-c3cccnc3)no2)cc1OCC | 12* | -15% | 41 | 6% | 3% | 7%
O=S(=O)(Nc1cc(O)cc2cccnc12)c1ccc(Br)s1 | -8 | . | -5 | 3.2µM* | . | .
O=C(COC(=O)c1ccco1)Nc1ccc2c(c1)OCCO2 | 56* | 13% | 79* | 4% | -14% | 4%
CC1CCc2nc3ncn(Cc4ccccc4F)c(=O)c3cc2C1 (centres undefined) | . | . | . | . | . | 2%
Cc1cc(OCc2nc3ccccc3s2)ccc1N | 59* | -20% | 112* | -4% | -13% | -21%
Cn1cc2ccc(N)cc2n1 | 6 | -2% | -20 | ? | -2% | -2%
N/C(=N\OC(=O)CCC1CCCC1)c1cccc([N+](=O)[O-])c1 | 18* | 25% | 28 | -1% | 3% | -1%
O=C(Nc1ccc2c(c1)OCO2)c1cc(-c2cccnc2)nc2ccccc12 | 16* | 3% | 71 | -23% | -1% | -4%
COc1cc(/C=N/Nc2ccccn2)cc(OC)c1O | 25* | -4% | 63* | -10% | ? | -32%
CN(C)/C=N/c1ncc(C(=O)c2ccccc2)s1 | 52* | 1% | 66* | 0% | -5% | -10%
COc1cc(C=C2Cc3ccccc3C2=O)cc(OC)c1OC | . | -12%[18.4 µM] | . | . | . | 0%
CC(C)Cc1cc(C(=O)NCc2ccc(Cl)cc2)no1 | . | . | . | . | . | 1%
CC(C)NC(=O)NC(=O)COC(=O)c1cc(S(=O)(=O)N2CCCCC2)ccc1N1CCOCC1 | 12* | -1% | 44* | . | -2% | -7%
CCc1nnc(NC(=O)C2COc3ccccc3O2)s1 (centres undefined) | 36* | -18% | 42 | -3% | -11% | -4%
Cc1nc(N2CCOCC2)c2nc(-c3ccccc3)n(CC(C)(C)CN(C)C)c2n1 | . | . | . | 4% | . | .
COc1ccc(OC)c(-c2ccccc2/C=N/NS(=O)(=O)c2ccc(C)cc2)c1 | . | . | . | 0%[12.9 µM] | . | .
CS(=O)(=O)c1ccccc1-c1nc(-c2ccc(C(F)(F)F)cc2)no1 | 21* | -6% | 60* | -15% | 3% | -2%
Cc1nc(-c2coc3cc(C)c(N=O)c(O)c3/c2=N\N)cs1 | -1 | 2% | 2 | -11% | 3% | -13%
CC(C)(C)SCCNC(=O)CN(c1ccccc1)S(=O)(=O)c1ccccc1 | -4 | -1% | 1 | 2% | 1% | -3%
CCCCCc1nnc(N)s1 | -6 | 9% | -2 | 1% | -1% | -7%
OC1(c2ccc(Cl)c(C(F)(F)F)c2)CCN(CCCC(c2ccc(F)cc2)c2ccc(F)cc2)CC1 | -16 | . | -15 | -13% | . | -10%
CS(=O)(=O)Nc1ccc(C(=O)NCc2ccc3c(c2)OCO3)cc1 | -6 | -6% | -10 | 7% | -8% | 2%
Cc1cc2c(=O)n(C)c(SCC(=O)Nc3ccccc3)nc2s1 | 22* | 16% | 55* | -1% | 3% | 1%
COc1ccc(/C=N/NC(=O)c2[nH]c(C)c(C(=O)N/N=C/c3ccc(OC)cc3)c2C)cc1 | 1 | -20% | -9 | 4% | 5% | 3%
